From PubChem
This is a sample that favours compounds with a hit; in the whole collection about 2.4% have one here.
D2 antag: antagonists of human D2 dopamine receptor | P14416 | HEK293 TREx D2 cells, calcium flux, dopamine EC80 | inhibition, % at 10 µM | 340,000 tested, 2% active; in the data active = inhibition above about 30%; inactive = below that, where a call was filed
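In this primary screen, negative modulation is detected by tracking calcium flux after an EC80 dopamine challenge in inducible HEK293 T-REx D2 cells preexposed to test compound for 180 s.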
D2 ag-1: agonists of human D2 dopamine receptor; AID 485358; 340,000 tested, 0.53% active; activation, % at 2 µM; P14416; HEK293 T-REx D2 cells, calcium flux agonist mode;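 active = activation over 3 SD above normal in the single-dose calcium agonist read, cut at about 30% in these data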
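Calcium-flux readout, 1 cycle/sec over 180 s following compound pin transfer, in inducible HEK293 Trex D2 cells (force-coupled); dopamine controls included. Positive calcium responses during this window marked compounds as potential agonists.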
D2 PAM-1: potentiates the human D2 dopamine receptor allosterically | P14416 | DiscoveRx D2 beta-arrestin cells, luminescence, 90 min; 100% = 57 uM dopamine signal | potentiation, % (concentration not given with the values) | 360,000 tested, 0.23% active | AID 624464; in the data active = potentiation above about 50%; inconclusive = mostly about 30% to 49%
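PathHunter beta-arrestin assay in DiscoveRx D2 cells. Compounds were added with an EC20 of dopamine (50 nM final) for 90 min at 37 deg C. Luminescence was read 1 h after detection reagent, with 57 uM dopamine as the EC100 control.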
D2 PAM-2: positive allosteric modulators of human D2 dopamine receptor | P14416 | HEK293 T-REx D2, calcium flux, EC20 dopamine potentiation | potentiation, % at 10 µM | 340,000 tested, 0.34% active | AID 485347;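 active = potentiation over 3 SD above the plate norm, cut at about 30% in these data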
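Tetracycline-induced HEK293 T-REx cells force-coupled to calcium signalling expressed D2; compounds were pin-added after a 10 s baseline, read kinetically 180 s, then an EC20 dopamine challenge followed with a further 180 s calcium read.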
D2 ag-2: agonists of human D2 dopamine receptor (beta-arrestin) | P14416 | 360,000 tested, 0.084% active | activation, % (no concentration beside the values) | DiscoveRx PathHunter D2 beta-arrestin, luminescence, 90 min; 100% = 57 uM dopamine signal | AID 624465; in the data active = activation above about 40%; inconclusive = between about 15% and that limit
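Agonist mode: compounds alone added to overnight-plated D2 PathHunter cells for 90 min at 37 C, with 57 uM final dopamine (EC100) defining full response. Beta-arrestin recruitment detected by chemiluminescent reagent, read after 1 h at ambient temperature.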
D3 arrestin ag: D3 receptor agonism confirmed, beta-arrestin readout | shares compounds with D2 ag-1 | DiscoveRx D3 beta-arrestin cells, luminescence, 90 min | Potency, µM (highest dose often 76.9 µM), usual class: activators | 2,300 tested, 4% active | AID 720506; also: nearly all actives have a fitted effect of over 70% in size
Target sequence (P35462 whole entry, looked up): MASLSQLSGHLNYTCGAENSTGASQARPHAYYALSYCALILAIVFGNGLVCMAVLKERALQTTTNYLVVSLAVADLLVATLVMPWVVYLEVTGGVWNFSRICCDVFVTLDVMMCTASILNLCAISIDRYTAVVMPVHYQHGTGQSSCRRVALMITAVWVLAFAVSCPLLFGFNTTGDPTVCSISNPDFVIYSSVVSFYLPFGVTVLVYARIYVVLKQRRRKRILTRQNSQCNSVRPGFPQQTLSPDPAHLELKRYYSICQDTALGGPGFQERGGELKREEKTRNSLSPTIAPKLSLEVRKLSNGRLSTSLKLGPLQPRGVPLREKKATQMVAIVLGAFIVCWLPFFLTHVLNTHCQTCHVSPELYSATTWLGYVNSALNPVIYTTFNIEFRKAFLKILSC
D2 ag-3: D2 receptor agonism, beta-arrestin counterscreen. DiscoveRx PathHunter D2 beta-arrestin, luminescence, 90 min; response scale: percent relative to full dopamine signal. 2,300 tested, 5.9% active. shares compounds with D2 ag-1. AID 720507. Potency, µM (titrated, usually from 76.9 µM), actives largely listed as activators; also: nearly all actives have a fitted effect of over 70% in size
Hits are given with their value; . = inactive; ? = inconclusive; / = no result given; ! = not active in a repeat. Unless noted, calls follow the shape of the dose curve; as a rule, active = well fitted activation curve with a large enough effect; inconclusive = small, poorly fitted or top-dose-only effect; inactive = flat fitted curve, though single readings scatter.

SMILES	D2 antag	D2 ag-1	D2 PAM-1	D2 PAM-2	D2 ag-2	D3 arrestin ag	D2 ag-3
Cc1cccc(C(=O)NCCN2CCN(c3ccccc3)CC2)c1	90.8	48.7	.	.	.	?	.
CNS(=O)(=O)c1c(C)cc(C)c(N(C)S(=O)(=O)c2ccccc2)c1C	.	.	.	.	.	/	/
O=C(O)/C=C/C(=O)NCCCc1ccccc1	.	.	.	.	.	.	.
O=C(NCCCn1ccnc1)C(=O)NCC(c1ccco1)N1CCN(c2ccccc2)CC1 (configuration not stated)	.	63.4	.	.	54.4	.	?
O=C(NCCCn1ccnc1)C(=O)NCC(c1cccnc1)N1CCN(c2ccccc2)CC1 (configuration not stated)	.	42.9	.	.	.	.	.
COc1ccc(N(C)S(=O)(=O)c2cccc(C(=O)NCC(c3ccco3)N3CCCC3)c2)cc1 (configuration not stated)	.	.	.	.	.	/	/
Cc1sc(NC(=O)c2ccco2)c(CN2CCN(c3ccccc3)CC2)c1C	.	40.8	.	.	.	.	.
Cc1ccc2c(c1C)NC(=O)CC2c1ccc(Cl)cc1Cl (configuration not stated)	/	.	/	.	/	/	/
CC(C)(CNC(=O)c1ccc(Br)o1)N1CCOCC1	.	.	.	.	.	/	/
O=C(CN1CCCC1)Nc1cc(C(F)(F)F)cc(C(F)(F)F)c1	.	51.0	.	.	.	.	.
CCC(=O)N1c2ccc(S(=O)(=O)N3CCN(CC)CC3)cc2CC1C (configuration not stated)	39	48	.	.	.	.	.
COc1ccccc1N1CCN(CC(O)COc2ccc(C)c(C)c2)CC1 (configuration not stated)	/	/	.	/	.	/	/
Cc1ccc(S(=O)(=O)Nc2ccc3c(c2)nc(CCN2CCOCC2)n3C)cc1	.	.	.	.	.	/	/
CCC1(CC)NC(=O)N(CC(=O)OCC(=O)Nc2ccc(OC(F)(F)F)cc2)C1=O	61	.	.	.	.	.	.
O=C(COc1ccccc1)Nc1nnc(S(=O)(=O)N2CCCCCC2)s1	.	50.0!	.	.	.	.	.
Cc1nnc(NC(=O)CSc2nnc(C(C)NC(=O)c3ccccc3F)n2C)s1 (configuration not stated)	.	.	.	.	.	/	/
CCOC(=O)C1=C(C)N(C[C@@H]2CC[C@@H](Cc3ccc(-c4ccccc4)cc3)O2)C(=O)NC1c1cccc([N+](=O)[O-])c1 (some centres not stated)	/	/	/	/	.	/	/
O=C(NCCCN1CCN(c2ccccc2F)CC1)C1CCN(S(=O)(=O)c2cccs2)CC1	74.7	70.2	.	.	?	?	10µM
OC(COCC1COc2ccccc2O1)CN1CCN(c2ccccn2)CC1 (configuration not stated)	83	77	.	.	45!	?	?
CCOC(=O)N1CCN(C(=O)c2ccc3nc(N4CCCCC4)sc3c2)CC1	.	.	.	.	.	/	/
COc1ccc(CNC(=O)CN(C(=O)c2snc(C(N)=O)c2N)c2ccc(F)cc2)cc1	.	.	.	.	.	/	/
Cc1cc(C)cc(NC(=O)C(=O)NCC(c2ccc3c(c2)OCO3)N2CCN(C)CC2)c1 (configuration not stated)	/	.	/	.	/	/	/
Cc1cccc(NC(=O)N2CCc3ccccc3C2)c1C	.	.	.	.	.	.	.
COC1CCN(Cc2c(C(=O)N3CCN(C4CCCCC4)CC3)nc3ccccn23)CC1	.	59.3	.	.	.	.	.
Cc1cccc(C(=O)NNc2ncnc3c2cnn3-c2ccc(C)c(Cl)c2)c1	/	.	/	.	/	/	/
SMILES	D2 antag	D2 ag-1	D2 PAM-1	D2 PAM-2	D2 ag-2	D3 arrestin ag	D2 ag-3
COc1ccc(CN2CCN(C(=O)c3ccco3)CC2)cc1OCc1ccccc1	71	83	.	.	?	?	18µM
c1ccc(-c2nnc(CN3CCCCC3)o2)cc1	.	.	.	.	.	/	/
O=C(/C=C/c1ccccc1Cl)N(c1ccccn1)C1CCCCC1	98.8	76.9	.	.	?	.	?
CCN=c1scc(C)n1/N=C/c1cc(Br)c(O)c(Br)c1	.	.	.	.	.	/	/
COc1ccccc1CN1CCN(C(=O)c2ccco2)CC1	85	80	53	.	67	?	10µM
CCOC(=O)N1CCC(NC(=O)CCS(=O)(=O)c2ccc3c(c2)CCN3C(=O)CC)CC1	73	66	.	.	?	.	?
Cc1ccc(SCCNC(=S)Nc2ccc(C)cc2C)cc1	.	.	.	.	.	.	.
CCC(NC(C)C)C(O)c1ccc(O)c2[nH]c(=O)ccc12 (configuration not stated)	.	.	.	.	.	?	.
CN1CCN(CCCNC(=O)CN2C(=O)COc3ccccc32)CC1	.	.	.	.	.	/	/
CNC(=O)Cn1cc(S(=O)(=O)Cc2ccccc2F)c2ccccc21	/	.	/	.	/	/	/
CC1CCN(CCCCOc2ccc(C(=O)c3ccccc3)cc2)CC1	/	/	.	.	.	/	/
CC1=CC(c2ccc(Cl)cc2)n2nc(NS(=O)(=O)c3ccc(C)cc3)nc2N1 (configuration not stated)	.	.	.	.	.	/	/
C[N+](C)(C)CC/C=C1/c2ccccc2CSc2ccccc21	.	.	.	.	.	/	/
Cc1cc(=O)oc(C)c1C(=O)NCCCN1CCN(c2ccccc2F)CC1	46.8	58.4	.	.	.	?	.
COc1ccc(C(=O)NC(=S)Nc2cc(C)ccn2)cc1[N+](=O)[O-]	.	.	.	.	.	/	/
CC(=O)Nc1ccc(S(=O)(=O)N2CCN(c3cc(C(F)(F)F)ccn3)CC2)cc1	.	.	.	.	.	/	/
COc1ccc(Cl)cc1C(=O)NCCCn1ccnc1	.	.	.	.	.	/	/
COc1cc(NC(=O)N2CCC(CN3CCOCC3)CC2)cc(OC)c1OC	/	.	/	/	/	/	/
Cc1ccc(NC(=O)CN(C)CC(=O)N(CC(C)C)c2c(N)n(CC(C)C)c(=O)[nH]c2=O)c(C)c1	.	.	.	.	.	/	/
CCn1cc2nc(SCC(=O)Nc3ccc(OC)c(OC)c3)n(Cc3ccc(Cl)cc3)c(=O)c2n1	/	.	/	.	/	/	/
Cc1sc(NC(=O)c2ccco2)c(CN2CCCCC2)c1C	.	.	.	.	.	/	/
CN(Cc1ccon1)C(=O)C1CCN(C2CCN(CCCc3ccccc3)CC2)CC1	.	49	.	.	.	.	.
Cc1cccc(CCN(CC(=O)NCc2ccc(F)cc2)C(=O)c2csnn2)c1	.	.	.	.	.	/	/
